From PubChem BioAssay
Calls of active or inactive are those of the source. No rule for the calls is given here.

Each molecule was assayed against Pantothenate synthetase (Mycobacterium tuberculosis (strain ATCC 25618 / H37Rv)) (UniProt P9WIL5) (assay: Recombinant Mtb pantothenate synthetase (PanC) inhibitors, coupled enzyme, confirmatory (AID 375;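 also: 0% = full reaction with vehicle and 100% = no enzyme background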)). Settings: coupled enzyme assay; at 10 µM, stronger effect = higher value.
Sequence of Pantothenate synthetase (Mycobacterium tuberculosis (strain ATCC 25618 / H37Rv)) (P9WIL5 whole entry, looked up): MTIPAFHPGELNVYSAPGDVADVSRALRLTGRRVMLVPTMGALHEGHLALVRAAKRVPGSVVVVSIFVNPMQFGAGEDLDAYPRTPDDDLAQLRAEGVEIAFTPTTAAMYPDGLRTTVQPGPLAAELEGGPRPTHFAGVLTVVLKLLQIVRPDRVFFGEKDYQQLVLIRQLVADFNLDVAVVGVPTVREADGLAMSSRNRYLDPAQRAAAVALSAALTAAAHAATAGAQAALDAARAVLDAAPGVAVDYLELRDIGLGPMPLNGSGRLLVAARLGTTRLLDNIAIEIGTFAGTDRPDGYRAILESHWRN

Q: How did the inhibition turn out when Cn1c(SCC(N)=O)nnc1C1CCN(C(=O)NCc2ccccc2)CC1 was run?
A: Its inhibition is 0% (inactive).

Q: CCN(CC)CCCN1C(=O)C(=O)/C(=C(/O)c2ccc(C)cc2)C1c1ccccn1 (centres undefined) was tested. Which inhibition did it give?
A: The inhibition was 3% (inactive).

Q: Which inhibition does the source give for CCOC(=O)c1ccc(N2C(=O)C3CC=CCC3C2=O)cc1 (centres undefined) here?
A: The inhibition was 1% (inactive).

Q: Which inhibition does the source give for COc1cccc2cc(C(=O)OC3CCN(C)CC3)c(=O)oc12 here?
A: Its inhibition is 9% (inactive).

Q: With O=C(Cn1c(=O)n(CC2CCCO2)c(=O)c2ccccc21)c1ccccc1 (centres undefined) as the molecule, how does the inhibition read?
A: Its inhibition is 0% (inactive).

Q: How did the inhibition turn out when COC(=O)c1[nH]c2cccc(C)c2c1NC(=O)CN1CCCc2ccccc21 was run?
A: The inhibition was 1% (inactive).

Q: Which inhibition does the source give for COc1ccc(-n2ncc3c(NCc4ccccn4)ncnc32)cc1 here?
A: The inhibition was 11% (inactive).

Q: Which inhibition does the source give for CCOC(=O)CSC1=C(C#N)C(c2ccc(C)o2)CC(=O)N1 (centres undefined) here?
A: Its inhibition is 0% (inactive).

Q: For CCCCOc1ccc(-c2nnn(CC(=O)Nc3ncc(CC(=O)OCC)s3)n2)cc1, which inhibition is on record?
A: The inhibition was 2% (inactive).

Q: How did the inhibition turn out when COc1ccc(CCn2c(N)c(C#N)c3nc4ccccc4nc32)cc1OC was run?
A: Its inhibition is 0% (inactive).

Q: CC(C)(C)SCCNC(=O)CN1C(=O)c2ccccc2S1(=O)=O was tested. Which inhibition did it give?
A: The inhibition was 0% (inactive).

Q: How did the inhibition turn out when Cc1oc2c(CN3CCOCC3)c(O)ccc2c(=O)c1-c1ccc(Br)cc1 was run?
A: Its inhibition is 0% (inactive).

Q: Which inhibition does the source give for O=S(=O)(NCCc1csc(-c2ccccc2)n1)c1ccc2c(c1)OCCO2 here?
A: The inhibition was 4% (inactive).

Q: With COc1ccc(-n2c(Cc3cccn3C)nnc2SCC(=O)Nc2cccc(C)c2C)cc1 as the molecule, how does the inhibition read?
A: The inhibition was 0% (inactive).

Q: How did the inhibition turn out when O=C(NC1CCCCC1)n1c(=O)oc2ccc(Cl)cc21 was run?
A: Its inhibition is 5% (inactive).

Q: Which inhibition does the source give for CC(=O)Nc1ccc(N=Cc2nc(-c3ccc(C)cc3)oc2O)cc1 here?
A: The inhibition was 0% (inactive).

Q: How did the inhibition turn out when CC(C)=CCSc1nnc(CCNC(=O)OC(C)(C)C)o1 was run?
A: The inhibition was 3% (inactive).

Q: With CC(=O)Nc1ccc(S(=O)(=O)n2nc(C)cc2C)cc1 as the molecule, how does the inhibition read?
A: The inhibition was 0% (inactive).

Q: For CCc1nc(C)c(-c2ccccc2)c(=O)[nH]1, which inhibition is on record?
A: The inhibition was 6% (inactive).

Q: Which inhibition does the source give for CC1CN(C(=O)CSc2nnc(-c3ccc(Cl)cc3)n2C)CC(C)O1 (centres undefined) here?
A: The inhibition was 0% (inactive).

Q: Which inhibition does the source give for COc1cc(C(=O)N(C)c2nnc(-c3cccnc3)s2)cc(OC)c1OC here?
A: Its inhibition is 0% (inactive).

Q: COC(=O)c1ccc2c(=O)n(NC(C)=O)c(=S)[nH]c2c1 was tested. Which inhibition did it give?
A: Its inhibition is 0% (inactive).

Q: Cc1cc(C)c(NC(=O)Cn2cc3c(n2)CCCC3)c(C)c1 was tested. Which inhibition did it give?
A: Its inhibition is 0% (inactive).

Q: How did the inhibition turn out when CCOC(=O)CSc1nnc(Cn2c(=O)sc3ccccc32)n1C was run?
A: The inhibition was 0% (inactive).

Q: Cc1cc(C)n(-c2ccc(N3CCOCC3)nn2)n1 was tested. Which inhibition did it give?
A: Its inhibition is 0% (inactive).

Q: Which inhibition does the source give for O=C(CSc1nnc(C2COc3ccccc3O2)o1)N1CCCc2ccccc21 (centres undefined) here?
A: The inhibition was 0% (inactive).

Q: For CN(C)c1ccc(C(=O)OCC(=O)NC2CCCCC2)cc1, which inhibition is on record?
A: Its inhibition is 0% (inactive).

Q: With Cc1nc2ccc(NC(=O)N3CCOCC3)cc2s1 as the molecule, how does the inhibition read?
A: The inhibition was 4% (inactive).

Q: How did the inhibition turn out when Cc1cccc2cc(CN(Cc3nnnn3Cc3ccccc3)C3CCCC3)c(=O)[nH]c12 was run?
A: The inhibition was 0% (inactive).

Q: CSc1nc(C)cc(Oc2ccc(=O)n(C)n2)n1 was tested. Which inhibition did it give?
A: The inhibition was 0% (inactive).

Q: With COCCN(CC(=O)Nc1ccccc1C)S(=O)(=O)c1ccc(S(=O)(=O)N2CCCC2)cc1 as the molecule, how does the inhibition read?
A: The inhibition was 0% (inactive).

Q: Which inhibition does the source give for COc1ccc(-c2noc(COc3ccc(C)c(C)c3)n2)cc1OC here?
A: Its inhibition is 0% (inactive).

Q: Which inhibition does the source give for Cc1ccc(C2=Nc3ccccc3NC(C)(c3ccc(C)o3)C2)o1 (centres undefined) here?
A: Its inhibition is 0% (inactive).

Q: Which inhibition does the source give for CC[N+](C)(CC)CCOC(=O)C(O)(c1ccccc1)C1CCCCC1 (centres undefined) here?
A: Its inhibition is 0% (inactive).

Q: Which inhibition does the source give for c1ccc(-c2csc(N3CCCCCC3)n2)cc1 here?
A: The inhibition was 4% (inactive).

Q: Which inhibition does the source give for Cc1cc(C)cc(NS(=O)(=O)c2ccc3[nH]cc(C(=O)NCc4ccco4)c(=O)c3c2)c1 here?
A: Its inhibition is 0% (inactive).

Q: CN(CC(=O)N1CCN(c2ccc(F)cc2)CC1)S(=O)(=O)c1ccc(F)cc1 was tested. Which inhibition did it give?
A: The inhibition was 0% (inactive).

Q: For Cc1ccc(S(=O)(=O)N(CC(=O)N2CCOCC2)CC(=O)N2CCOCC2)cc1, which inhibition is on record?
A: Its inhibition is 0% (inactive).

Q: For CCOC(=O)CCNC(=O)Nc1ccc2nc(C)n(Cc3ccccc3Cl)c(=O)c2c1, which inhibition is on record?
A: The inhibition was 5% (inactive).
